Bioassay records deposited in PubChem by National Center for Advancing Translational Sciences (NCATS).
In the library only some 21% were active in any assay of this set; here they are far more common.
TDP1 cell CPT: DT40-hTDP1 cell growth loss with CPT. 12% of 420,000 active. AID 686979. Potency, µM (top dose mostly 46.2 µM), usual class: inhibitors. chicken DT40 Tdp1-/-;hTDP1 cells + 20 nM CPT, ATP luminescence, 48 h; further: nearly all actives have a fitted effect of over 55% in size
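Chicken DT40 Tdp1-/- cells complemented with human TDP1, 400 cells/well, exposed to compounds plus 20 nM camptothecin for at least 48 h at 37 C; viability read as ATP content by CellTiter-Glo luminescence.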
Gal4-VP16 FLuc: Gal4-VP16 reporter inhibition counter-screen; AID 2546; Drosophila S2 Gal4-VP16 UAS-luciferase, luminescence, 20 h; 3.5% of 310,000 active; Potency, µM (series often up to 53.6 µM), usual class: inhibitors;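 further: Gal4-VP16 expression switched on by copper sulfate through the metallothionein promoter; nearly all actives have a fitted effect of over 50% in size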
ELG1 DNA repair: ELG1-dependent DNA repair inhibition. AID 504467. 2.3% of 330,000 active. Potency, µM (series often up to 46.1 µM), actives largely listed as inhibitors. HEK293T ELG1-luciferase reporter, luminescence, 16 h; DNA damage induced by 5-fluorouridine; further: nearly all actives have a fitted effect of over 55% in size
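DMSO vehicle served as the neutral condition. Each well held 2,000 cells given 5-fluorouridine plus compound; after 16 hr at 37 °C/5% CO2, ONE-Glo was added and luciferase measured 30 min later.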
RORg inh: blocks mouse ROR gamma transcriptional activity; 5.4% of 310,000 active; Potency, µM (titrated, usually from 53.6 µM), actives largely listed as inhibitors; Drosophila S2 Gal4-RORgamma UAS-luciferase reporter, 20 h; AID 2551; P51450; further: nearly all actives have a fitted effect of over 60% in size
Target sequence (P51450 whole entry, looked up, the tested form may be a part): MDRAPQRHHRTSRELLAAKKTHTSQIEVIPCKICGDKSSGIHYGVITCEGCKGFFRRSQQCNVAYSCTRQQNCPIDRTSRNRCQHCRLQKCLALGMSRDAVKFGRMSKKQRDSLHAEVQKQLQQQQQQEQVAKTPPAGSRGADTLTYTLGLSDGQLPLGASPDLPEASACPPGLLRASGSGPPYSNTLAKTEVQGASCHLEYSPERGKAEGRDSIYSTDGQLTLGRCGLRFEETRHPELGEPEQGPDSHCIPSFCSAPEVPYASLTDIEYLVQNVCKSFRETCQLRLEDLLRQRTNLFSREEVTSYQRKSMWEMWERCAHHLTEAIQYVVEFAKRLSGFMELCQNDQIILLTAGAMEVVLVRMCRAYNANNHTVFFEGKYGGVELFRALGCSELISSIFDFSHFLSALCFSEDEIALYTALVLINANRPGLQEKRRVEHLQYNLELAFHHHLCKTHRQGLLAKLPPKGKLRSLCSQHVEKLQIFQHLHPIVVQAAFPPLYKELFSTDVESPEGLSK
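ROR gamma transcriptional activity was tracked as Gal4-UAS luciferase output in stably transfected Drosophila Schneider cells, with compound added 1 hr before 700 uM copper sulfate induction and a 20 hr ambient-temperature incubation.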
DT40 TDP1 no CPT: qHTS for Inhibitors of human tyrosyl-DNA phosphodiesterase 1 (TDP1): qHTS in cells in absence of CPT; Potency, µM (top dose mostly 46.2 µM), actives largely listed as inhibitors; AID 686978, 2013; DT40 Tdp1-/- hTDP1 cells, no CPT, ATP luminescence, 48 h; 15% of 420,000 active; further: nearly all actives have a fitted effect of over 55% in size
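Chicken DT40 Tdp1-/- cells complemented with human TDP1, screened without camptothecin (DMSO vehicle only), 400 cells/well. Compounds pin-transferred, cells incubated at 37 °C for at least 48 hr. Growth read as ATP-dependent luminescence (CellTiter-Glo, 30 min at RT).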
IL1B secr inh: blocks inflammasome-driven IL-1 beta release; 4.7% of 360,000 active; AID 743279; THP-1 LPS/ATP IL-1B secretion, AlphaLISA, 16 h; active compounds read low; activity change, % at 57.5 µM; in the data active means activity change below about -50%; inconclusive means mostly about -30% to -49%
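THP-1 cells pretreated 1 hr with compounds (up to 57.5 uM final), then stimulated with LPS (250 ng/mL final) plus ATP (1.25 mM final); secreted IL-1B measured by AlphaLISA after 16 hr, decreased signal indicating inhibition.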
Numbers stand for hits. Unless noted, the call rests on the fitted dose curve; in most records, active means well fitted curve in the direction sought with a large enough effect; inconclusive means small, poorly fitted or top-dose-only effect, or another doubt; inactive means no such curve, though single readings can be large; an effect the other way counts as inactive or inconclusive.

For COc1ccc(C(=O)N2CC3(CC(c4cccc(NC(=O)COc5ccc(Cl)cc5)c4)=NO3)C[C@@H]2C(N)=O)cc1 (stereo not given in full) the results were TDP1 cell CPT 21µM, Gal4-VP16 FLuc inactive, ELG1 DNA repair inconclusive, RORg inh inconclusive, DT40 TDP1 no CPT inconclusive and IL1B secr inh -57.
For COc1ncnc2c1ncn2CCCNCC(C)c1ccccc1 (stereo not given) the results were TDP1 cell CPT inactive, DT40 TDP1 no CPT inactive and IL1B secr inh inactive.
Screening Cc1ccc(C)c2c1cc(C)c1nnc(SCc3ccccn3)n12 returned TDP1 cell CPT inactive, Gal4-VP16 FLuc inactive, ELG1 DNA repair inactive, RORg inh inconclusive, DT40 TDP1 no CPT inactive and IL1B secr inh inactive.
For Fc1cccc(COc2ccccc2C(=S)N2CCCC2)c1 the results were TDP1 cell CPT inconclusive, Gal4-VP16 FLuc inactive, ELG1 DNA repair inactive, RORg inh 11µM, DT40 TDP1 no CPT inconclusive and IL1B secr inh inactive.
Screening CCc1ccc(CNC(=O)c2ccc(NC(=O)N3CCCCc4ccccc43)cc2)cc1 returned TDP1 cell CPT 20.6µM and DT40 TDP1 no CPT inconclusive.
`CCOC(=O)c1oc2cc(O)cc(O)c2c(=O)c1OCc1ccccc1` gave TDP1 cell CPT 18µM, DT40 TDP1 no CPT 16µM and IL1B secr inh inactive.
For COc1ccc(N2CCN(c3c4c(nc5nncn35)CCC4)CC2)cc1 the results were TDP1 cell CPT 8.2µM and DT40 TDP1 no CPT 8.2µM.
For CC1(C)CC(C)(O)N(Cc2ccccc2)C(=S)N1 (stereo not given) the results were TDP1 cell CPT inactive, Gal4-VP16 FLuc 15.8µM, ELG1 DNA repair inactive, RORg inh 12.6µM, DT40 TDP1 no CPT inactive and IL1B secr inh inactive.
For CC(C)(C)CNc1nc(C#N)nc(Nc2ccccc2)n1 the results were Gal4-VP16 FLuc inactive.
For Cc1ccc(Nc2c(C(C)C)c(C)c(C#N)c3nc4ccccc4n23)cc1 the results were TDP1 cell CPT 18µM and DT40 TDP1 no CPT 15µM.
`CC(=O)Oc1cccc(N2C(=O)c3ccc(C(=O)Nc4cccnc4)cc3C2=O)c1` gave TDP1 cell CPT inactive, Gal4-VP16 FLuc inactive, ELG1 DNA repair inactive, RORg inh inactive, DT40 TDP1 no CPT inactive and IL1B secr inh inactive.
For CC(=O)Nc1scc(C)c1-c1nc2ccccc2s1 the results were TDP1 cell CPT inactive, Gal4-VP16 FLuc 8.9µM, ELG1 DNA repair inactive, RORg inh 1.1µM and DT40 TDP1 no CPT inactive.
`C=C1C(=C/C=C2\CCC[C@]3(C)[C@@H]([C@H](C)/C=C/[C@@H](O)C4CC4)CC[C@@H]23)C[C@@H](O)C[C@@H]1O` gave TDP1 cell CPT 24µM and DT40 TDP1 no CPT 27µM.
O=C(Cc1cccs1)Nc1ccc(Cl)cc1 was read as TDP1 cell CPT inactive, Gal4-VP16 FLuc inactive, ELG1 DNA repair inconclusive, RORg inh inactive, DT40 TDP1 no CPT inconclusive and IL1B secr inh inactive.
For COc1ccccc1CN(C)C(=O)c1ccc(COc2ccccc2)cc1 the results were TDP1 cell CPT 16.4µM, Gal4-VP16 FLuc inactive, ELG1 DNA repair inactive, RORg inh inactive, DT40 TDP1 no CPT inconclusive and IL1B secr inh -75.7.
Cc1nn(-c2nc(-c3ccc(F)cc3)cc(C(F)(F)F)n2)c(C)c1Br was read as TDP1 cell CPT inconclusive and DT40 TDP1 no CPT 18.4µM.
Cc1cccc(C(=O)N2CCNC(=O)C2CC(=O)Nc2ccc(F)cc2)c1 (stereo not given) was read as TDP1 cell CPT inactive and DT40 TDP1 no CPT inactive.
`COc1ccc(N2CCN(C(=O)COc3ccc4c(C)cc(=O)oc4c3C)CC2)cc1` gave TDP1 cell CPT inactive, Gal4-VP16 FLuc inactive, ELG1 DNA repair inactive, RORg inh inactive, DT40 TDP1 no CPT inactive and IL1B secr inh inactive.
For CCCc1c(O)c2ccccc2[nH]c1=O the results were TDP1 cell CPT inactive, Gal4-VP16 FLuc inactive, ELG1 DNA repair inactive, RORg inh inactive, DT40 TDP1 no CPT inactive and IL1B secr inh inactive.
For O=C(Nc1ccccc1)c1nc[nH]c1C(=O)N1CCN(c2ccccc2)CC1 the results were TDP1 cell CPT inconclusive, ELG1 DNA repair inactive, DT40 TDP1 no CPT inconclusive and IL1B secr inh inactive.
For CN1CCN(CC(=O)Nc2cc(N(C)C)nc3ccccc23)CC1 the results were TDP1 cell CPT inactive, Gal4-VP16 FLuc inactive, ELG1 DNA repair inactive, RORg inh inactive, DT40 TDP1 no CPT inactive and IL1B secr inh -62.
For Cc1ccc(C(=O)NC2CCc3ccccc3C2=O)cc1 (stereo not given) the results were TDP1 cell CPT inconclusive, Gal4-VP16 FLuc inactive, ELG1 DNA repair inconclusive, RORg inh inactive, DT40 TDP1 no CPT inactive and IL1B secr inh inactive.
Screening S=c1ncc2n[nH]nc2[nH]1 returned TDP1 cell CPT inactive and DT40 TDP1 no CPT inactive.
`C/C(=N\NC1=NCCN1)c1ccc(Cl)cc1` gave TDP1 cell CPT inactive, Gal4-VP16 FLuc inactive, ELG1 DNA repair inactive, RORg inh inactive, DT40 TDP1 no CPT inactive and IL1B secr inh inactive.
CCC1CN(C(=O)N2CCC(C(=O)NCc3ccc(N(C)C)cc3)CC2)c2ccccc2O1 (stereo not given) was read as TDP1 cell CPT 16µM and DT40 TDP1 no CPT inconclusive.
`Nc1ccc(/C=C/c2ccnc3ccccc23)cc1` gave TDP1 cell CPT 10µM and DT40 TDP1 no CPT 11µM.
